Measured values from PubChem BioAssay (Tox21).
Values joined by “and” are separate entries in the source; they are usually repeats but may differ in a detail not shown here. Equal entries are not always repeated. Inconclusive results are not listed. Active and inactive are the calls of the source. Unless noted, calls come from the whole dose curve; as a rule, active = well fitted curve in the direction sought with a large enough effect in the repeat runs; inconclusive = weak or mixed curves; inactive = no such curve, though single readings can be large; an effect the other way counts as inactive or inconclusive.

Tests used:
[1] = qHTS assay to identify small molecule antagonists of the estrogen related receptor (ERR) signaling pathway from Tox21 library - cell viability counter screen (AID 1224834); note: nearly all actives have a fitted effect of over 30% in size
Summary of the method: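 After 17.5 h of compound exposure at 37 C, ERR cells are incubated with CellTiter-Fluor for 30 min and fluorescence intensity serves as the viability measure.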

[2] = biological target: Luciferin 4-monooxygenase (Photinus pyralis) (UniProt P08659); assay: qHTS assay to identify small molecule inhibitors of firefly luciferase (AID 1224835); note: nearly all actives have a fitted effect of over 25% in size
Chain of Luciferin 4-monooxygenase (Photinus pyralis) (P08659 whole entry, looked up): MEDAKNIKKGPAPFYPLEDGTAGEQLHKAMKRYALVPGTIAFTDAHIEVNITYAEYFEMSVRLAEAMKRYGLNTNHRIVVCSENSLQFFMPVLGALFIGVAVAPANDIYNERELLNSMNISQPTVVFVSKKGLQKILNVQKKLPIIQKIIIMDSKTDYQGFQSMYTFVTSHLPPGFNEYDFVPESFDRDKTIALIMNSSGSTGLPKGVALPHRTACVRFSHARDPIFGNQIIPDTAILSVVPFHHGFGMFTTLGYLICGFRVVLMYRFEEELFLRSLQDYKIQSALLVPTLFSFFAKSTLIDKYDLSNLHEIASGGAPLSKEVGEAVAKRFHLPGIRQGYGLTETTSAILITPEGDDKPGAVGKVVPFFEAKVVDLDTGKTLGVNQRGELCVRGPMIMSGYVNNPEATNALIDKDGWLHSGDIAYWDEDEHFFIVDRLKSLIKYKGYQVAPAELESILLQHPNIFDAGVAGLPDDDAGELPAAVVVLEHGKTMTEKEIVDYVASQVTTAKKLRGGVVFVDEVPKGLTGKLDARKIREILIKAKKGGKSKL
Summary of the method: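 Inhibition of purified Photinus luciferase is measured by luminescence. Substrate levels (D-luciferin, ATP) sit at their KM values. Each compound is tested in a concentration series.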

[3] = qHTS assay to identify small molecule antagonists of the constitutive androstane receptor (CAR) signaling pathway - cell viability counter screen (AID 1224837); note: nearly all actives have a fitted effect of over 45% in size
Summary of the method: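 Counter screen run in HepG2-CYP2B6-hCAR cells: 4 hr settle, compound titration (15 concentrations) with 50 nM CITCO, 23 hr at 37 C/5% CO2, CellTiter-Fluor fluorescence.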

[4] = qHTS assay to identify small molecule antagonists of the estrogen related receptor signaling pathway with the pleiotropic PPARgamma coactivator (PGC) from Tox21 10K library - cell viability counter screen (AID 1224840; active = well fitted cell-killing curve with a large enough effect in the repeat runs, not every such curve was filed as active; note: nearly all actives have a fitted effect of over 40% in size)
Summary of the method: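 Following seeding of 2,000 PGC/ERR cells/well and 6 hours' incubation, test compounds were delivered in DMSO. The plates then sat 17.5 hours at 37 C before a fluorogenic live-cell protease reagent (CellTiter-Fluor) was read after 30 min.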

[5] = qHTS assay to identify small molecule agonists of the hypoxia (HIF-1) signaling pathway - cell viability counter screen (AID 1224844; calls by dose curve; note: nearly all actives have a fitted effect of over 50% in size)
Summary of the method: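 Cells (HRE-bla ME-180, 2,000 per well) sat 5 hrs at 37C, got compound for 17 hrs, were read for CCF4-AM FRET, and were finally lysed with CellTiter-Glo for a 30 min room-temperature luminescence read.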

[6] = qHTS assay to identify small molecule agonists of H2AX (AID 1224845; active = well fitted activation curve with a large enough effect in the signal ratio in the repeat runs, not every such curve was filed as active; the % refers to the signal ratio)
Summary of the method: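 Phospho-H2AX Ser139 measured by HTRF (ex 320 nm; em 665 and 620 nm) after 24 hr antibody incubation. Compounds, 15 concentrations, 0.76% DMSO, were applied to CHO-K1 cells for 3hr at 37C before lysis.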

[7] = qHTS assay to identify small molecule agonists of the hypoxia (HIF-1) signaling pathway (AID 1224846; active = well fitted activation curve with a large enough effect in the signal ratio in the repeat runs, not every such curve was filed as active; the % refers to the signal ratio)
Summary of the method: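 A low-serum medium (0.5% dialyzed FBS) holding 2,000 HRE-bla ME-180 cells per well is preincubated for 5 hrs, dosed with compounds by pintool, and kept a further 17 hrs at 37C, 5% CO2 before CCF4-AM FRET detection of beta-lactamase.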

[8] = qHTS assay to identify small molecule agonists of H2AX - cell viability counter screen (AID 1224847; calls by dose curve;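 note: wild-type CHO-K1 cells; top concentration of the series differs between compounds; nearly all actives have a fitted effect of over 30% in size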)
Summary of the method: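 For this counter screen, overnight-attached CHO-K1 cells received test compounds (15 concentrations, 0.76% DMSO final); 3 hr later at 37C, CellTiter-Glo reagent was added and luminescence recorded after 30 min at room temperature.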

[9] = qHTS RealTime-Glo MT Cell Viability Assay in HepG2 cells - 24 hour (AID 1224867); note: nearly all actives have a fitted effect of over 50% in size
Summary of the method: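 Tox21 10K library screened in qHTS format on HepG2 cells carrying RealTime-Glo reagents. Compounds were added after a 5 h preincubation, and the luminescent signal from continuous culture was measured repeatedly during 40 h treatment.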

[10] = qHTS RealTime-Glo MT Cell Viability Assay in HEK293 cells - 32 hour (AID 1224868); note: top concentration of the series differs between compounds; nearly all actives have a fitted effect of over 50% in size
Summary of the method: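 Luminescence generated by NanoLuc from substrate produced by living HEK293 cells served as the viability signal. Each value reflects the reading at its stated time point during continuous 40 h compound exposure at 37 C.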

[11] = A CellTox Green Cytotoxicity Assay to monitor cytotoxicity in HEK293 cells - 0 hour (AID 1224869); note: nearly all actives have a fitted effect of over 50% in size
Summary of the method: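 Fluorescence intensity, read at 0, 8, 16, 24, 32 and 40 h of compound treatment, reflected dye binding to DNA of dead HEK293 cells; compounds (23 nL, DMSO) were added 5 h after plating cells with reagent.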

[12] = qHTS RealTime-Glo MT Cell Viability Assay in HepG2 cells - 40 hour (AID 1224870); note: nearly all actives have a fitted effect of over 50% in size
Summary of the method: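 Real-time viability: cells seeded at 600 per well together with NanoLuc and cell-permeant prosubstrate, compounds added after 5 h incubation. Luminescence tracked at 0, 8, 16, 24, 32 and 40 h of exposure.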

[13] = biological target: Nuclear receptor subfamily 1 group I member 3 (Homo sapiens) (UniProt Q14994); assay: qHTS assay to identify small molecule antagonists of the constitutive androstane receptor (CAR) signaling pathway (AID 1224838);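 note: HepG2 cells stably expressing hCAR with CYP2B6 luciferase reporter stimulated by CITCO; nearly all actives have a fitted effect of over 40% in size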
Chain of Nuclear receptor subfamily 1 group I member 3 (Homo sapiens) (Q14994 whole entry, looked up): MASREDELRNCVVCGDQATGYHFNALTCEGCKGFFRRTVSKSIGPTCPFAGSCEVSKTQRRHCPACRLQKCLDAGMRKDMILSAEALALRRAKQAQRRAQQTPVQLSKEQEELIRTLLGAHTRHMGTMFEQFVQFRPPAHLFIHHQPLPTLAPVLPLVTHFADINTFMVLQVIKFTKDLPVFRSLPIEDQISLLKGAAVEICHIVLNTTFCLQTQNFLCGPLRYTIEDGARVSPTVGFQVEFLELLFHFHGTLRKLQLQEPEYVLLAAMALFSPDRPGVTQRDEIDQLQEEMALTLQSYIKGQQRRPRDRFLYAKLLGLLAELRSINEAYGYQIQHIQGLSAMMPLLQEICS
Summary of the method: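 Cell line: HepG2 double-stable for hCAR and CYP2B6-2.2kb reporter. Agonist: CITCO, 50 nM final. Compounds: 15 concentrations, 24 h, 37 C. Detection: ONE-Glo luminescence.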

[14] = biological target: Nuclear receptor subfamily 1 group I member 3 (Homo sapiens) (UniProt Q14994); assay: qHTS assay to identify small molecule agonists of the constitutive androstane receptor (CAR) signaling pathway (AID 1224839);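 note: HepG2 cells stably carrying human CAR and a CYP2B6 luciferase reporter; nearly all actives have a fitted effect of over 15% in size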
Summary of the method: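 Readout: firefly luciferase luminescence via ONE-Glo. System: HepG2 double-stable for hCAR and CYP2B6-2.2kb. Conditions: 15-point compound titration, PK11195 at 0.75 uM final, 24 h incubation.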

[15] = biological target: Thyrotropin receptor (Homo sapiens) (UniProt P16473); assay: qHTS assay to identify small molecule agonists of the thyroid stimulating hormone receptor (TSHR) signaling pathway (AID 1224843; calls by dose curve; note: nearly all actives have a fitted effect of over 45% in size)
Chain of Thyrotropin receptor (Homo sapiens) (P16473 whole entry, looked up): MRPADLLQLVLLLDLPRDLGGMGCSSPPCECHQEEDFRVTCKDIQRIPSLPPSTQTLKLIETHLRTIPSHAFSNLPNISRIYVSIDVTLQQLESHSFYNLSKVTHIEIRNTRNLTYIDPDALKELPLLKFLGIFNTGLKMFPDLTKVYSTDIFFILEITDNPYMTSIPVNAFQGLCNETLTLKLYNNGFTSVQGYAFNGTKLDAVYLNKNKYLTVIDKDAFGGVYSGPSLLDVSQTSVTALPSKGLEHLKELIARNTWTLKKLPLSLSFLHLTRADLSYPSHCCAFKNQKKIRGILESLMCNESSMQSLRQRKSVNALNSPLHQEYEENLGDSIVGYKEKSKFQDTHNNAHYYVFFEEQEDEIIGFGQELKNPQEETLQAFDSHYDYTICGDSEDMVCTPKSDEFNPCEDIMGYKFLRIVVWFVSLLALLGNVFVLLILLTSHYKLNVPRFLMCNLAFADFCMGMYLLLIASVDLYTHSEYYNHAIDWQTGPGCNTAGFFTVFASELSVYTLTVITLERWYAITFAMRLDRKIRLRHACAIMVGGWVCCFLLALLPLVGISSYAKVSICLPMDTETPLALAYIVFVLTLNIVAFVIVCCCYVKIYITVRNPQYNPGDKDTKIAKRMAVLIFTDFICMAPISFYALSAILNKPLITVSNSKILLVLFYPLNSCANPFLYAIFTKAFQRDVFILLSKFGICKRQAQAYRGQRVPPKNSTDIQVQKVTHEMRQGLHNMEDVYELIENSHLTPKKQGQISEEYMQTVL
Summary of the method: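 HEK293 cells stably bearing the thyrotropin receptor were plated at 800 cells/well and challenged with compound (30 min, RT). Accumulated cAMP was quantified via cAMP-d2 competing for cryptate-tagged antibody.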

[16] = qHTS assay to identify small molecule antagonists of the estrogen related receptor signaling pathway with the pleiotropic PPARgamma coactivator (PGC) from Tox21 10K library (AID 1224841; call rule not given here)
Summary of the method: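 qHTS antagonist format: PGC/ERR cells, 2k/well, compound in DMSO by pin transfer after 6 h attachment, 18 h treatment at 37 C, One-Glo luminescence read at 30 min.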

[17] = qHTS assay to identify small molecule agonists of the estrogen related receptor signaling pathway with the pleiotropic PPARgamma coactivator (PGC) from Tox21 10K library (AID 1224842); note: nearly all actives have a fitted effect of over 15% in size
Summary of the method: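 Luminescence from One-Glo (30 min, room temperature) measured after PGC/ERR cells had 18 h at 37 C with pinned compound (23 nL in DMSO). Cells had been seeded at 2,000 per well and pre-incubated 6 h.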

[18] = qHTS assay to identify small molecule antagonists of the estrogen related receptor (ERR) signaling pathway from Tox21 library (AID 1224848); note: nearly all actives have a fitted effect of over 50% in size
Summary of the method: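 Reading was by luminescence 30 min after ONE-Glo addition. Before that, ERR cells at 2,000 per well had rested 6 h at 37 C/5% CO2 and then received pin-tooled compounds in DMSO for 18 h at 37 C.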

[19] = qHTS assay to identify small molecule agonists of the estrogen related receptor (ERR) signaling pathway from Tox21 library (AID 1224849; calls by dose curve; note: nearly all actives have a fitted effect of over 15% in size); settings: ERR reporter cell line, ONE-Glo luciferase, 18 h
Summary of the method: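 Screening used an NTP-provided ERR luciferase cell line. Compounds in DMSO were added 6 h after seeding and left 18 h at 37 C before a 30 min ONE-Glo step and luminescence reading.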
% is set by controls: 0 for no effect and ±100 for the full control effect.

CCCC(O)C(CC)CO (stereo not drawn)
inactive: Potency [1] | Potency [2] | Potency [3] | Potency [4] | Potency [5] | outcome [6] | outcome [7] | outcome [8] | Potency [9] | Potency [10] | outcome [11] | Potency [12]

O=S(=O)(O)NC1CCCCC1
inactive: Potency [1] | Potency [3] | Potency [13] | Potency [14] | Potency [4] | outcome [15] | Potency [5] | outcome [6] | outcome [7] | outcome [8] | Potency [9] | Potency [10] | outcome [11] | Potency [12]

Nc1ccn([C@H]2CC[C@@H](CO)O2)c(=O)n1
inactive: Potency [1] | Potency [2] | Potency [3] | Potency [4] | outcome [15] | Potency [5] | outcome [6] | outcome [8] | Potency [9] | Potency [10] | outcome [11] | Potency [12]

NC(=O)NC1NC(=O)NC1=O (stereo not drawn)
inactive: Potency [1] | Potency [2] | Potency [3] | Potency [13] | Potency [14] | Potency [4] | outcome [15] | Potency [5] | outcome [6] | outcome [7] | outcome [8] | Potency [9] | Potency [10] | outcome [11] | Potency [12]

CCCCCCCCCCCCCCCC(=O)O
inactive: Potency [1] | Potency [2] | Potency [3] | Potency [13] | Potency [14] | Potency [4] | outcome [15] | Potency [5] | outcome [6] | outcome [7] | outcome [8] | Potency [9] | Potency [10] | outcome [11] | Potency [12]

O=C(O)C(=O)O
inactive: Potency [1] | Potency [2] | Potency [3] | Potency [4] | outcome [15] | Potency [5] | outcome [6] | outcome [7] | outcome [8] | Potency [9] | Potency [10] | outcome [11] | Potency [12]

CC(O)CO (stereo not drawn)
inactive: Potency [1] | Potency [2] | Potency [3] | Potency [4] | Potency [16] | Potency [17] | outcome [15] | Potency [5] | outcome [6] | outcome [7] | outcome [8] | Potency [18] | activity change, positive = activation ([19]; at 8.39 µM (top of the series)) -3.08% | activity change, positive = activation ([19]; at 92.4 µM (top of the series)) -3.85% and -1.76% | Potency [9] | Potency [10] | outcome [11] | Potency [12]

O=C(c1ccccc1)c1ccccc1
inactive: Potency [1] | Potency [3] | Potency [4] | Potency [5] | outcome [6] | outcome [7] | outcome [8] | Potency [9] | Potency [10] | outcome [11] | Potency [12]

Nc1ccc(O)c(C(=O)O)c1
inactive: Potency [1] | Potency [3] | Potency [13] | Potency [14] | Potency [4] | Potency [16] | Potency [17] | outcome [15] | Potency [5] | outcome [7] | outcome [8] | Potency [18] | activity change, positive = activation ([19]; at 42.5 µM (top of the series)) -9.77% | activity change, positive = activation ([19]; at 92.4 µM (top of the series)) -1.78% and -6.73% | Potency [9] | Potency [10] | outcome [11] | Potency [12]
